From PubChem BioAssay AID2716 (Broad Institute, 2010)
In all, about 320,000 compounds went through this assay and about 3,300 (1%) were called active.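 Rule for the calls: active = every valid replicate shows activation above 250% relative to neutral control wells; inactive = the rest, any valid replicate at or below 250%.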 This excerpt belongs to a sample that is enriched for actives.

Test: restored growth of temperature-sensitive Mot1-301 yeast – S. cerevisiae, ATP luminescence, 38.5C, SUMOylation pathway inhibitor project, primary screen (AID 2716);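 note: OY570 slx delta 5 strain wells were the positive control but not used for scaling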
Settings: S. cerevisiae Mot1-301 growth rescue, at 18.8 µM, stronger effect = higher value, percent above DMSO median, 100 means doubled

Growth rescue, active:
COc1cc(NC(=O)C2=CC(c3ccco3)=NS(=O)(=O)N2C)cc(OC)c1OC 446%
COc1ccc(/C=C(\C#N)C(=O)NCCCn2ccnc2)cc1 429%
COc1ccc(-c2cn(-c3ccc(C)cc3)c(=O)n2CC(=O)Nc2ccc(OC)c(OC)c2)cc1 737%
O=C(Nc1nccs1)C1CCN(S(=O)(=O)c2ccc(Cl)c(C(F)(F)F)c2)CC1 639%
CCOc1ccc(Cn2c(SCCCCC#N)nc3c2c(=O)n(C)c(=O)n3C)cc1OCC 395%
CC(C)CCNC(=O)Cn1c(=O)oc2cc(S(=O)(=O)N3CC(C)CC(C)C3)ccc21 (stereo not given) 608%
Cc1nc2sc(C(c3ccco3)N3CCOCC3)c(O)n2n1 (stereo not given) 853%
O=C(NCC(=O)N(c1ccccc1)C(C(=O)NCC1CCCO1)c1ccccc1)c1cccs1 (stereo not given) 679%
O=C(NNS(=O)(=O)c1c(F)cc(F)c(Cl)c1F)C12CC3CC(CC(C3)C1)C2 1720%
COC(=O)/C=C\C(=O)Nc1cccc([N+](=O)[O-])c1 362%
CCNc1nc(N)nc(-c2cc(Cl)ccc2OC)n1 263%
Cc1ccc(C)c(S(=O)(=O)n2cnc3ccccc32)c1 439%
Cn1c(C(=O)NCCc2ccsc2)cc2c(=O)n(C)c3ccccc3c21 385%
C/[N+]([O-])=C\c1ccc([N+](=O)[O-])o1 330%
O=c1c2ccccc2nc(CSc2nnnn2-c2ccccc2)n1-c1ccccc1 1010%
O=C(CSCc1ccc(Cl)cc1)N1CCCCC1 1570%
N#CC(C#N)=CN=c1ccn(Cc2ccc(Cl)cc2Cl)cc1 813%
N#CC1=C(N)Oc2n[nH]c(CSc3ccccc3)c2C12C(=O)Nc1ccccc12 (stereo not given) 564%

Growth rescue, inactive:
CC1(C)Cc2c(sc(NC(=O)C(=O)NCC3CCCO3)c2C(=O)O)CO1 (stereo not given) -46.3%
C/C(=N\NC(=O)C1(C)CC1(Br)Br)c1ccc(C)cc1C (stereo not given) 8.98%
CC(=O)c1ccc(NC(=O)CSc2nc3ccccc3c(=O)n2CCCN2CCOCC2)cc1 -18.7%
Cc1onc(-c2ccccc2Cl)c1C(=O)OCc1nnc(-c2ccccc2)o1 0.31%
O=C(NCC1CCCO1)c1cc2c(s1)CCCC2 (stereo not given) -9.49%
CC1(C)SC2C(NC(=O)COc3ccccc3)C(=O)N2C1C(=O)O (stereo not given) 3.56%
CCN(CC)c1ccc(NC(=O)C2CCC(CNc3c(N4CCCC4)c(=O)c3=O)CC2)c(C)c1 (stereo not given) 6.64%
CCOC(=O)c1cc(-c2ccccc2C)n(Cc2cc(C)no2)n1 -17.1%
CCc1cc(C(=O)Nc2nnc(C3CC3)s2)sc1C -5.84%
O=C1CCCC2=C1C(c1cccs1)n1nc(SCc3ccccc3)nc1N2 (stereo not given) 10.5%
CCOc1ccc(CCNC(=O)COC(=O)CCS(=O)(=O)c2ccc(C)cc2)cc1OCC -6.14%
Cc1nnc(SCc2cc(=O)[nH]c(N3CCN(Cc4ccccc4)CC3)n2)s1 18.3%
CSc1ccc(S(=O)(=O)NC2CCCCC2)cc1 5.7%
COc1ccnc2c1c(=O)n(Cc1cccc(F)c1)c(=O)n2C 95.4%
COc1ccc(S(=O)(=O)N2CCOC2CNC(=O)C(=O)NCc2ccncc2)cc1OC (stereo not given) -3.43%
CCCCN(C(=O)c1nn(C)c(=O)c2ccccc12)c1c(N)n(CCC)c(=O)[nH]c1=O -14.8%
COc1ccccc1CNC(=O)COC(=O)CNS(=O)(=O)c1ccc(NC(C)=O)cc1 -0.994%
NS(=O)(=O)c1ccc(CNC(=S)NC(=O)c2ccco2)cc1 -10.3%
Cc1cccc(C)c1NC(=O)CN(C)C(=O)CCC(=O)c1ccccc1 -17.7%
Cc1c(Cl)c([N+](=O)[O-])nn1CCCC(=O)NC(C)c1ccccc1 (stereo not given) 3.65%
CCOC(=O)[C@@H]1[C@H]2COc3ccc(Br)cc3[C@H]2N2C(=O)N(c3ccc(C)cc3)C(=O)[C@@]12C 5.35%
Cc1nc2sc(C(c3ccco3)N3CCC4(CC3)OCCO4)c(O)n2n1 (stereo not given) -10%
CCCC(=O)Nc1nc2ccc(NC(=O)c3c(F)c(F)c(OC)c(F)c3F)cc2s1 -0.657%
C=Cc1ccc(C(=O)N2CCCC(CCC(=O)N3CCN(c4ccccn4)CC3)C2)cc1 (stereo not given) -28.8%
O=C(CN1CCN(c2ccccn2)CC1)Nc1ccc(Br)cc1 5.41%
COc1ccccc1CC(=O)Nc1ccc([N+](=O)[O-])cc1OC -7.23%
CC(=O)c1ccc(N2CCN(C(=O)c3ccc4nc[nH]c4c3)CC2)cc1 10.1%
Cc1ccc(-c2nc(COC(=O)c3c(C)noc3C)cs2)cc1 0.699%
Cc1cc(C)cc(Oc2nc3c(C)cccn3c(=O)c2/C=C(\C#N)C(=O)NC2CCS(=O)(=O)C2)c1 (stereo not given) -14%
Cc1ccc(S(=O)(=O)C2(S(=O)(=O)c3ccc(C)cc3)CCCC2)cc1 -9.93%
COc1ccc(NC(=O)COC(=O)Cn2c(C)nc3ccccc32)cc1OC -5.7%
COc1ccc(C(C)=O)cc1CN1C(=O)NC2(CCCCC2C)C1=O (stereo not given) 115%
COc1ccc(OC)c(-n2cc3c(=O)n(C)c(=O)n(C)c3c2)c1 2.1%
CCN1CCN(C(=O)N(Cc2ccc(Cl)cc2)S(=O)(=O)c2ccc(C)cc2)CC1 2.05%
O=C(Nc1ccccc1F)c1ccc2c(c1)OCO2 3.63%
O=C(NCCN1CCOCC1)/C(=C/c1ccc(F)cc1)NC(=O)c1ccccc1 93.9%
COc1ccc(N2CC(C(=O)NCCS(=O)(=O)N3CCN(c4ccccc4)CC3)CC2=O)cc1 (stereo not given) 3.93%
CCCCNC(=O)Cn1nc(C)c(S(=O)(=O)N2CCOCC2)c1C -1.53%
COc1ccc(N2C(=O)CC(Sc3n[nH]c(-c4ccc(C)cc4)n3)C2=O)cc1 (stereo not given) 257%
O=C(OC1CCCCC1=O)c1cccc(S(=O)(=O)NCc2ccccc2)c1 (stereo not given) 12.9%
Cc1cc(C)cc(C(=O)NC2C(=O)N3C(C(=O)O)=C(CSc4nnc(C)s4)CSC23)c1 (stereo not given) -7.63%
COc1ccc(Cc2nnc(SCC(=O)Nc3ccc(C)c(Cl)c3)[nH]c2=O)cc1 60.7%
CCc1noc(C)c1C(=O)Oc1ccc(N(C)S(=O)(=O)c2ccc(C)c(C)c2)cc1 -5.53%
N#Cc1ccc(S(=O)(=O)NCC(=O)OCC(=O)NCCc2ccccc2)cc1 0.284%
COc1ccc(C)cc1NC(=O)C(Sc1ccccc1)c1ccccc1 (stereo not given) -9.29%
CSCCC(NC(=O)c1ccccc1)C(=O)N1CCCCCCC1 (stereo not given) -4.42%
COc1cccc(CN(C)CC(=O)NCc2ccccc2Cl)c1OC 10.7%
Cc1cc(C)n(C(=O)c2ccc(S(=O)(=O)N3CCCC3)cc2)n1 1400%
COc1ccc(CNC(=O)COC(=O)c2ccc(C)c(S(=O)(=O)N3CCOCC3)c2)cc1OC -6.82%
Cc1ccc(Nc2nc(CSc3nnnn3-c3ccccc3)cc(=O)[nH]2)cc1 3.22%
Cc1cc(C)cc(Oc2c(C(F)(F)F)oc3cc(OCC(=O)O)ccc3c2=O)c1 -7.69%
CCCCc1nccn1CCn1ccnc1CCCC 1.48%
O=C(Nc1ccc(S(=O)(=O)Nc2ncccn2)cc1)C12CC3CC(CC(C3)C1)C2 35.6%
COc1ccc(Cl)cc1-n1c(C)cc(C(=O)OCC(=O)N2CC(=O)Nc3ccccc32)c1C -14.8%
O=c1c2ccccc2nnn1CSc1nnnn1-c1ccccc1 0.362%
COc1ccc(C(=O)COC(=O)Cn2cnc3c2c(=O)n(C)c(=O)n3C)c(OC)c1 -7.8%
COc1cccc(NC(=O)c2ccc(Cn3cc([N+](=O)[O-])cn3)o2)c1 -22.4%
CC(C)NC(=O)Nc1cccc2c1O[C@@H](CN(C)S(=O)(=O)c1ccc(F)cc1)[C@@H](C)CN([C@H](C)CO)C2=O -15.3%
CCc1ccc(S(=O)(=O)N/N=C\c2ccc([N+](=O)[O-])o2)cc1 -9.87%
COc1ccc(S(=O)(=O)n2cnc3ccccc32)c(C)c1 -3.94%
Cc1cc(Nc2ccc(C(=O)N3CCCCC3)cc2)c2cccc(C)c2n1 397%
CCc1ccccc1S(=O)(=O)Cc1ccc(C(=O)NCCc2ccccc2)o1 -2.78%
Cc1ccc(-n2c(SCC(=O)NCCC3=CCCCC3)nc3n[nH]c(C)c3c2=N)cc1Cl 4.94%
COc1ccc(C(C(=O)NC2CCCCC2)N(C(=O)c2snc(C(N)=O)c2N)c2ccccc2OC)cc1 (stereo not given) -0.518%
Cc1nc2ccc(NC(=O)c3cccc(S(=O)(=O)N4CCOCC4)c3)cc2s1 -14.6%
S=C(Nc1cccc(Cl)c1)Nc1ccc2c(c1)OCCO2 -16%
O=C(NCCc1nnc2ccc(SCC(=O)N3CCOCC3)nn12)c1ccccc1 -18.2%
NC(=O)c1nnsc1-c1ccc(-c2snnc2C(N)=O)cc1 18.5%
Cc1ccc(-c2cc(C(F)(F)F)n3ncc(C(=O)N4CCCCC4c4cccnc4)c3n2)cc1 (stereo not given) -2.2%
COc1ccc(NC(=O)C2=CC(c3ccc(OC)c(OC)c3)=NS(=O)(=O)N2C)cc1 12.2%
COc1ccc(/C(C)=N/NC(=O)CCC(=O)Nc2ccc(Cl)cc2Cl)c(OC)c1 28.5%
CC(=O)N(c1ccc2oc(=O)sc2c1)S(=O)(=O)c1ccc(C)cc1 1.25%
C[C@H](CO)N1C[C@H](C)[C@H](CN(C)CC2CC2)Oc2ccc(NC(=O)CCN3CCOCC3)cc2C1=O -13.9%
Cc1ccc(C(=O)OCC(=O)N2CCCCCC2)cc1S(=O)(=O)N1CCOCC1 6.73%
CCCCOC(=O)c1ccc(N2C(=O)CC(N3CCN(C/C=C/c4ccccc4)CC3)C2=O)cc1 (stereo not given) -18%
COc1ccccc1C(=O)NCC(=O)OCC(=O)Nc1nnc(-c2ccccc2)o1 0.619%
COCCn1c(CN2CCC(Cc3ccccc3)CC2)nc2c1c(=O)n(C)c(=O)n2C -13.7%
